Measurements: ChEMBL document CHEMBL1157539, “Thousands of chemical starting points for antimalarial lead identification” (Nature, 2010)

What was measured:
Format in all cases: functional
[1] = tested on: Plasmodium falciparum; assay: GSK_TCMDC: Inhibition of Plasmodium falciparum 3D7 in whole red blood cells, using parasite LDH activity as an index of growth. Test compounds present at 2uM
[2] = tested on: Plasmodium falciparum; assay: GSK_TCMDC: Inhibition of Plasmodium falciparum Dd2 in whole red blood cells, using parasite LDH activity as an index of growth. Test compounds present at 2uM
[3] = tested on: HepG2; assay: GSK_TCMDC: Percent inhibition of human HepG2 cell line. Test compounds present at 10uM.

COc1c(C2CCN(CCCCNC(=O)c3ccc(-c4ccc(C#N)cc4)nc3)CC2)ccc2c1CCCC2
Inhibition [1]: 95%
Inhibition [2]: 67%
Inhibition [3]: 54%

COc1ccc(-c2csc(N(CCCN(C)C)C(=O)c3cc4c(C)nn(-c5ccccc5)c4s3)n2)cc1.Cl
Inhibition [1]: 100%
Inhibition [2]: 16%
Inhibition [3]: 100%

Cc1ccc(-c2nc3ccccc3o2)cc1NCc1cc(Cc2ccccc2)ccc1O
Inhibition [1]: 82%
Inhibition [2]: 50%
Inhibition [3]: 45%

Cl.O=C(Nc1ccc2c(c1)CCNCC2)c1ccc(-c2ccc(Cl)cc2)cc1
Inhibition [1]: 96%
Inhibition [2]: 38%
Inhibition [3]: 71%

COc1ccccc1N1CCN(Cc2c(NC(C)=O)sc(C)c2C)CC1
Inhibition [1]: 95%
Inhibition [2]: 80%
Inhibition [3]: 9%

CCOC(=O)C(CO)NC(=O)c1ccc([N+](=O)[O-])o1 (stereo not given)
Inhibition [1]: 96%
Inhibition [2]: 2%
Inhibition [3]: 0%

O=C(O)C(F)(F)F.c1cc(CNCC2CCCO2)cc(-c2csc(-c3nc4ccccc4[nH]3)c2)c1 (stereo not given)
Inhibition [1]: 91%
Inhibition [2]: 6%
Inhibition [3]: 5%

COc1ccc(-c2cc3nc4c(c(NCCCn5ccnc5)n3n2)CCCC4)cc1
Inhibition [1]: 95%
Inhibition [2]: 74%
Inhibition [3]: 5%

CC(C)C[C@H](NC(=O)c1cc2ccccc2s1)C(=O)N[C@H]1CCN(Cc2ccc(OCCN3CCNCC3)c3ccccc23)C1.O=C(O)C(F)(F)F
Inhibition [1]: 100%
Inhibition [2]: 96%
Inhibition [3]: 43%

N#Cc1cccc(CN2CCCN(Cc3ccc(C(=O)Nc4ccc(Cl)cc4)cc3)CC2)c1.O=C(O)C(F)(F)F
Inhibition [1]: 98%
Inhibition [2]: 21%
Inhibition [3]: 48%
